# PubChem BioAssay (NCI)
# About 79,000 compounds went through this panel and 15% of them were active in at least one assay; those are over-represented in the sample as a whole. A number with no mark means an inactive call. Active and inactive are the calls of the source. No stated cut-off is given here; in the data, active means growth inhibition above about 70%; inactive means the rest.
# Legend:
# [1] = NCI Yeast Anticancer Drug Screen. Data for the rad50 strain (AID 155);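 further: 0% = growth of vehicle-only cultures of the same strain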; settings: S. cerevisiae rad50 strain growth inhibition; at 50.0 µM; hits give high values
# Method in brief: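 Vehicle-treated cultures provide the reference for the growth inhibition reported for compound-exposed, repair-deficient yeast.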
# [2] = NCI Yeast Anticancer Drug Screen. Data for the mec2-1 strain (AID 157); settings: S. cerevisiae mec2-1 strain, at 50.0 µM, hits give high values
# Method in brief: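 Test agents were screened against the mec2-1 yeast strain, with defined DNA repair or cell cycle alteration. Growth was scored as inhibition against vehicle-only controls.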
# [3] = NCI Yeast Anticancer Drug Screen. Data for the sgs1 mgt1 strain (AID 161);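 further: 0% = growth of cultures given vehicle only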; settings: S. cerevisiae sgs1 mgt1 strain, at 50.0 µM, hits give high values
# Method in brief: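 Read-out: growth inhibition vs vehicle controls. Cells: mutant yeast strain deficient in DNA damage repair.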
# [4] = NCI Yeast Anticancer Drug Screen. Data for the cln2 rad14 strain (AID 165);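 further: 0% = growth equal to vehicle treated cultures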; settings: S. cerevisiae cln2 rad14 strain, at 50.0 µM, hits give high values
# Method in brief: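 Growth of compound-exposed yeast (cln2 rad14 genotype) measured and expressed as inhibition relative to vehicle.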
# [5] = NCI Yeast Anticancer Drug Screen. Data for the bub3 strain (AID 167); settings: S. cerevisiae bub3 mutant strain, at 50.0 µM, hits give high values
# Method in brief: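 Mutant yeast screening strain plus compound; vehicle-treated cultures serve as the 0% inhibition reference.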
# [6] = NCI Yeast Anticancer Drug Screen. Data for the mlh1 rad18 strain (AID 175); settings: S. cerevisiae mlh1 rad18 strain growth inhibition; at 50.0 µM; hits give high values
# Method in brief: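 In this whole-cell yeast screen, a strain with altered DNA damage repair is challenged with compound, and its growth is measured against matched vehicle-treated controls.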
SMILES,growth inhibition [1],growth inhibition [2],growth inhibition [3],growth inhibition [4],growth inhibition [5],growth inhibition [6]
CCOC(=O)OC1C(OC)OC2COC(c3ccccc3)OC2C1OC(=O)OCC (centres undefined),-1.4%,-13.3%,-20%,-15.7%,-2.25%,11.4%
CCCCCCCCCCCCCCCCC1=CC(=O)C=C(OC)C1=O,13.4%,1.45%,23.4%,-36%,-0.15%,15.6%
CCOC(=O)c1ccc(NC(=S)NC(=O)c2cccs2)o1,43.4%,49.8%,39.4%,36.1%,31.2%,63.4%
COC(=O)C(=O)C(C(=O)C(=O)Nc1ccc([N+](=O)[O-])cc1)c1nc2ccccc2[nH]c1=O (centres undefined),10.1%,-5.95%,19.5%,15.4%,11.7%,29.5%
N#CC1=C(c2ccccc2)C(=C2Nc3ccccc3N2)C2S/C(=C\c3ccccc3)C(=O)N2C1=N (centres undefined),21.2%,-12.3%,10.4%,-31.1%,4.45%,26.8%
COc1cc(C(C)Cl)ccc1OC(=O)c1ccccc1 (centres undefined),10.8%,-5%,3.95%,-10.2%,12.2%,4.5%
CC(COc1ccccc1)OC=O (centres undefined),10.6%,-2.65%,8.2%,-24.4%,-13.8%,8.65%
COc1cc(C=O)ccc1OC(=O)Nc1cccc(C(C)=O)c1,4.7%,23.6%,15.9%,7.65%,18.9%,-18.6%
NC(=O)C(C(N)=O)c1ccnc2ccccc12,8.6%,-2.65%,-16%,-16.8%,-2.1%,10.9%
CCn1c2ccccc2c2c3ncc4cccn4c3ccc21,10.8%,-6.95%,19.4%,14.4%,7.95%,27.8%
NC(CCCCO)C(=O)O (centres undefined),-6.8%,-35.8%,4.1%,23.1%,-29.1%,-15%
CC(C)=C1C(=O)C[C@]2(C)C[C@H]3O[C@]3(C)CC[C@@H]3O[C@@]3(C)CC[C@@H]12,0.3%,-8.05%,12.6%,14.1%,-1.65%,-66.5%
c1cncc(C2c3[nH]c4ccccc4c3CCN2CCN2CCCCC2)c1 (centres undefined),-32.8%,-46.5%,-9.4%,-4.35%,-37.5%,-34.4%
N#CC(N)c1ccc(OCCCCCCCCCCOc2ccc(C(N)C#N)cc2)cc1 (centres undefined),1.5%,2.65%,-27.2%,-7.8%,-17.4%,-20.8%
CCCCCCCC(=O)NNCc1ccccc1,-16.1%,33.2%,15.6%,3.35%,15.9%,6.9%
C=C1C(=O)O[C@H]2[C@H]1[C@@H](OC(=O)C=C(C)C)CC1=C[C@@H](C[C@@]3(C)O[C@@H]23)OC1=O,-7.45%,-7.55%,7.4%,9.85%,-2.6%,7.85%
CCN(CC)c1ccc(/C=C(\C#N)C(N)=S)cc1,35.4%,23.6%,45.2%,0.85%,15.6%,16.5%
COc1ccc2oc(=N)c(C(N)=S)cc2c1,28%,24.2%,-3.45%,16.8%,7.9%,-2.95%
CC1CC[C@]2(C(=O)O)CCC3(COC(=O)/C=C\c4ccc(O)cc4)C(=CCC4[C@@]5(C)CC[C@H](O)C(C)(C)C5CC[C@]43C)[C@@H]2[C@H]1C (some centres undefined),-1.9%,1.35%,-1.65%,5.55%,-3.1%,-17.8%
CCOC(CNCCC(=O)OC)OCC,-31.9%,-59.2%,-23.4%,-8%,-5.35%,-29.1%

SMILES,growth inhibition [1],growth inhibition [2],growth inhibition [3],growth inhibition [4],growth inhibition [5],growth inhibition [6]
C#CC(N)=O,-9.6%,11.4%,-0.6%,-20.6%,-6%,4.4%
CNC(=S)n1ncnc1N,11%,-5.95%,-2.9%,-17.8%,-3.75%,8.25%
COC(=O)c1c(-c2ccccc2)cn(C)c1C,16.9%,9.95%,12.8%,5.75%,6.6%,-6.4%
O=S(Cc1ccccc1)c1ccccc1Cn1cccc1 (centres undefined),-32.8%,-39.6%,-19.6%,-18.6%,14.2%,-9.5%
CCOC(=O)CSc1[nH]c(NC(=S)Nc2ccccc2)c(C(N)=O)c1C(N)=O,-14.2%,-8.2%,23.7%,-1.2%,7.5%,-4.45%
c1ccc2oc(-c3ccc4c(c3)OCO4)nc2c1,14.8%,42.8%,11.6%,4.5%,-2.75%,-0.2%
COC(=O)CC(C(C(=O)OC)C(=O)OC)N1C(=O)OC(c2ccccc2)C1c1ccccc1 (centres undefined),7.75%,-10.5%,-2.95%,9.4%,-18%,3.4%
Cc1ncnc(N)c1N,18.3%,14.2%,8.95%,26.1%,18.1%,2.8%
CC1=CC2=C(OCO1)C(=O)c1ccccc1C2=O,7.25%,14.6%,-21.6%,-17.1%,44.3%,8.95%
Cc1ccc(C2(c3ccccc3)c3ccccc3C(=O)N2c2ccccc2)cc1 (centres undefined),97% (active),97.6% (active),97.7% (active),95% (active),97.2% (active),96.9% (active)
CCC(C)Nc1ccc(NS(=O)(=O)CCl)cc1 (centres undefined),54%,6.3%,13.3%,4.25%,6.6%,8.9%
O=C(Nc1ccc(Cl)c(Cl)c1)C1C(=O)N(c2ccc(Cl)c(Cl)c2)C(=O)/C1=N\O (centres undefined),24.4%,-4.3%,11.2%,16.9%,-3.3%,22.8%
Cc1ccc2ccccc2c1Cc1c(C=O)[nH]c(=S)[nH]c1=O,94.7% (active),90.8% (active),97% (active),82.5% (active),90.5% (active),98.8% (active)
Cn1cncc1CC1COC(=O)C1C(O)c1ccccc1 (centres undefined),11%,8.45%,-14.2%,-1.5%,-26.9%,-53.9%
O=C(NCCc1ccccc1)c1ccc2ccccc2n1,65.3%,53.3%,63.7%,52.1%,87.5% (active),84.5% (active)
CCOC(=O)C(C)Sc1ncnc2nc[nH]c12 (centres undefined),-12.8%,4.4%,-3.15%,20.9%,18%,-0.9%
O=P(O)(O)OP(=O)(O)OCC1OC(n2cnc3c(=S)nc[nH]c32)C(O)C1O (centres undefined),-2.65%,3.5%,-5%,-9.2%,3.55%,2.85%
C1CC(CCN2CCOCC2)CCN1,-16.4%,-46.6%,-17.3%,9.8%,-2.7%,-8.45%
CCOC(NCc1ccc(OC)c(OC)c1)OCC,3.6%,-11.8%,6.45%,3.55%,17.1%,11.3%
